High-throughput results as filed in PubChem BioAssay.
BoNT A protease: blocks Botulinum neurotoxin A light chain protease. actives 0.17% (n = 360,000). inhibition, % at 10 µM. AID 588499. multiplex microsphere protease substrate cleavage, flow cytometry; also: plate controls were buffer without enzyme for full effect and enzyme alone for no effect
Autofluor counter: flagged as autofluorescent in microsphere protease counterscreen; compound autofluorescence counterscreen, microsphere flow cytometry; stronger effect = higher value; fluorescence intensity (concentration not given with the values); actives 3.1% (n = 360,000); AID 624483; in the data active = fluorescence intensity above about 16000; inconclusive = no clear call, values can overlap the other calls
Mtb FBA inh: inhibitors of M. tuberculosis fructose-bisphosphate aldolase; P9WQA3; purified M. tuberculosis FBA, fluorescence read-out; inhibition, % at 1 µM; actives 2.3% (n = 360,000); AID 588726; in the data active = inhibition above about 27%;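 also: 0% = vehicle and 100% = reference inhibitor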
Anthrax LF inh2: inhibitors of Bacillus anthracis lethal factor protease; multiplex microsphere protease cleavage assay, LF; inhibition, % at 10 µM; actives 0.12% (n = 360,000); AID 588501; also: plate controls were buffer without enzyme for full effect and enzyme alone for no effect
BoNT-F LC inh: blocks Botulinum neurotoxin F light chain protease; inhibition, % at 10 µM; actives 0.22% (n = 360,000); AID 588497; Multiplex microsphere protease cleavage assay, flow cytometry; in the data active = inhibition above about 35%, passing the limit was not always enough; inconclusive = no clear call, values can overlap the other calls; also: plate controls were buffer without enzyme for full effect and enzyme alone for no effect
GDH-TPI inh: counter-screen for M. tuberculosis FBA inhibitors: GDH-TPI coupled enzymes. GDH-TPI coupled enzyme counterscreen, NADH absorbance. inhibition, % at 4.8 µM. actives 1.2% (n = 360,000). AID 588335; in the data active = inhibition above about 30%;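 also: 0% = DMSO wells and 100% = wells lacking the enzyme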
An asterisk follows results filed as active; ? = inconclusive; . = no result shown. Hits are enriched below; roughly 6.6% of the tested compounds scored in any of these assays. Rule as the data show it, unless noted: active = inhibition above about 30%; inconclusive = no clear call, values can overlap the other calls; inactive = below that.

SMILES	BoNT A protease	Autofluor counter	Mtb FBA inh	Anthrax LF inh2	BoNT-F LC inh	GDH-TPI inh
COc1ccc(CNC(=O)C2CCN(C(=O)N(C)C)CC2)c(OC)c1	?	16860*	3	-4	-3	0
COc1cc2nc(SCC(=O)NCc3ccco3)n(Cc3ccc(Cl)cc3)c(=O)c2cc1OC	?	23649*	2	-2	-2	12
Cc1ccc(OCC(O)CN2CCN(CC(O)COc3ccc(C)cc3)CC2)cc1 (configuration not stated)	-3	17745*	-2	0	-5	18
Cc1ccc(C(O)c2nc3ccccc3n2C)cc1 (configuration not stated)	-2	4123	0	-18	35*	1
C=CCOc1cccn2c(N(C=O)Cc3ccc(OC)cc3)c(CC)nc12	0	3039	1	-4	0	8
O=C(NS(=O)(=O)Oc1ccc(Cl)cc1)OC[C@@H]1CCCN2CCCC[C@H]12	0	2375	0	-1	-1	-2
CC(C)CC(NS(=O)(=O)c1cccc(C(=O)O)c1)C(=O)O (configuration not stated)	0	4252	0	-4	-8	0
COCCCn1c(SCC(=O)N2CCCCC2C)nnc1-c1ccco1 (configuration not stated)	0	16205*	3	-3	1	9
Cc1ccc(S(=O)(=O)n2ccc3c2CCCC3=O)cc1	-4	3557	2	-1	14	5
CCN(CC)C(=O)CSc1nnc2sc3ccccc3n12	-1	19933*	0	-7	0	-11
Cc1cn2c(N)c(C=C3C=C(Cl)C(=O)C(Cl)=C3)c(=O)nc2s1	23	26112*	-12	32*	141*	3
Cc1ccc(NC(=O)NCc2ccc3[nH]c(C)cc3c2)cc1	29	2383	1	-69	-102	3
COc1ccc(C(=O)CSc2nnc(C3CC3)n2N)cc1	?	22665*	0	1	0	-3
CCC(C)NC(=O)N[C@@H](CCSC)C(=O)OC (some centres not stated)	-1	10858	2	1	-4	-6
O=C(CSCc1ccc(F)cc1)N1CCOCC1	7	20026*	6	-12	8	1
COc1ccc(C(CNC(=O)c2cc3ccccc3cc2OC)N2CCCC2)cc1 (configuration not stated)	?	27989*	6	1	0	34*
O=C(Cc1nc(=O)c2ccccc2s1)Nc1ccccc1	10	16611*	-1	-11	11	12
COc1ccc(OCCC(=O)Nc2ccc(S(N)(=O)=O)cc2)cc1	-6	3202	1	-10	-22	4
C=C(C)c1cccc(C(C)(C)NC(=O)NC2CC(C)(C)NC(C)(C)C2)c1	1	2273	0	-1	-2	6
CCCOC(=O)c1ccc(NC(=O)c2ccoc2C)cc1	-1	3398	1	2	1	1
COc1ccc2c(c1)CCC1C2=NN(/C(C)=C/C(C)=O)C1c1cccc(F)c1 (configuration not stated)	-25	62503*	1	6	24	12
c1ccc(C2OC3c4cccc5cccc(c45)C3N2c2ccccc2)cc1 (configuration not stated)	?	22884*	-1	-4	-4	8
N#Cc1c(N)n(CCOC(=O)c2cccc([N+](=O)[O-])c2)c2nc3ccccc3nc12	2	3816	15	5	-4	19
COc1ccc(NC(=O)N(C)[C@H]2C[C@H]3c4[nH]c5ccccc5c4CCN3C(=O)[C@H]2[C@H](C)O)cc1	0	3817	26	-1	-3	9
CC(C)(C)CC(=O)Nc1nn[nH]n1	1	1992	6	-1	0	5
COc1ccc(NC(=O)c2noc3c2CCCCC3)cc1	-2	4132	0	2	-2	1
O=C(N/N=C/c1cc(Br)c(O)c(Br)c1)c1cccnc1	2	3879	0	-16	12	31*
CC(C)NC(=O)C1(C#N)C=C1c1ccccc1 (configuration not stated)	-1	5614	.	-17	-1	.
COc1ccc(N2CCN(C(=O)CSc3nnc4c(C)cc5cc(C)ccc5n34)CC2)cc1	-1	23987*	-2	-1	-4	4
